From PubChem BioAssay (Tox21)
Several values for one entry are separate records, joined by “and”; a condition that tells them apart may be missing. Equal values may be shown once. Inconclusive results are not listed. More than one record can exist for a structure, and the calls need not agree. Activity calls are given as the source filed them. Unless noted, calls follow the shape of the full dose curve.

Assays:
[1] = qHTS assay to identify small molecule antagonists of the sonic hedgehog signaling (Shh) pathway (AID 1259369); also: nearly all actives have a fitted effect of over 45% in size; also: potency is read from the fitted curve at half-maximal effect
Outline: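 Inhibition of Shh signalling is measured as reduced Gli1-response-element firefly luciferase output in an NIH/3T3-derived stable reporter clone stimulated with conditioned medium for 24hr.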

[2] = qHTS assay to identify small molecule agonists of the androgen receptor (AR) signaling pathway in the presence of an antagonist - cell viability counter screen (AID 1259379; active = well fitted curve in the direction sought with a large enough effect in the repeat runs; an effect the other way counts as inactive or inconclusive; also: nearly all actives have a fitted effect of over 25% in size; also: potency is read from the fitted curve at half-maximal effect)
Outline: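 Fluorescence from CellTiter-Fluor, added after 15 hr and read 1 hr later, gave cell viability. Cells were MDA-kb2 exposed to compounds (15 concentrations) in the presence of 3.0uM nilutamide at 37C, 0% CO2.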

[3] = qHTS assay to identify small molecule antagonists of the estrogen receptor beta (ER-beta) signaling pathway - cell viability counter screen (AID 1259382; active = well fitted curve in the direction sought with a large enough effect in the repeat runs; an effect the other way counts as inactive or inconclusive; also: nearly all actives have a fitted effect of over 55% in size; also: potency is read from the fitted curve at half-maximal effect)
Outline: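 Following a 6 hr plating period, HEK293T cells carrying a UAS-driven beta-lactamase reporter under ER-beta control received compounds and 1nM E2 (final). After 16 hr at 37C and 2 hr substrate loading, CellTiter-Glo luminescence indicated viability.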

[4] = target: Estrogen receptor (Homo sapiens) (UniProt P03372); test: qHTS assay to identify small molecule agonists of the estrogen receptor alpha (ER-alpha) signaling pathway in the presence of an antagonist (AID 1259383); also: nearly all actives have a fitted effect of over 15% in size; also: potency is read from the fitted curve at half-maximal effect; as to activation: top concentration of the series differs between compounds
Chain of Estrogen receptor (Homo sapiens) (P03372 whole entry, looked up): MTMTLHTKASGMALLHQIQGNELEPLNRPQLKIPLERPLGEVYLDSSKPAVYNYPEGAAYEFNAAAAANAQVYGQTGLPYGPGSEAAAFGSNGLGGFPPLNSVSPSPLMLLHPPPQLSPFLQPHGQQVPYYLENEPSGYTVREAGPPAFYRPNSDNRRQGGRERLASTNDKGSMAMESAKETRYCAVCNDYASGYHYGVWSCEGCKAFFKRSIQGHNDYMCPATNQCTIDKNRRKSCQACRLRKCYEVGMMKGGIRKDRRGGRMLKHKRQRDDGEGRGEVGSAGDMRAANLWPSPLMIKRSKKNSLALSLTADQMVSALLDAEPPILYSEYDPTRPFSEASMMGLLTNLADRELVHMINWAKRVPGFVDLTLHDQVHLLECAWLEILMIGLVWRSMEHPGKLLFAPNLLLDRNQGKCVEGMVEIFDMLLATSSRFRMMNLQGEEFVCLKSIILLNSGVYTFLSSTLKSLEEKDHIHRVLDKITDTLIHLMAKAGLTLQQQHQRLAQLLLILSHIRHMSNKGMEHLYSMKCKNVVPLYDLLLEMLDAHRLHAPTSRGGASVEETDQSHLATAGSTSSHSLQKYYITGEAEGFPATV
Outline: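 Cells are hormone-deprived for 5 days (charcoal-stripped FBS, no phenol red), plated for 24hr, spiked with 10.0nM ICI-182,780, then dosed at 15 concentrations. After 22hr at 37C, ONE-Glo luminescence reports ERE-luciferase activity.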

[5] = qHTS assay to identify small molecule agonists or antagonists of the thyroid stimulating hormone receptor (TSHR) signaling pathway - wild type cell line counter screen (AID 1259384)
Outline: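 Wild-type Hek293 cells, 800/well, 18 h at 37C, then compound with Ro20-1724 for 30 min RT. cAMP by HTRF (cAMP-d2/anti-cAMP cryptate), 1 h RT, fluorescence read. 15 concentrations, triplicates.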

[6] = target: Thyrotropin receptor (Homo sapiens) (UniProt P16473); test: qHTS assay to identify small molecule antagonists of the thyroid stimulating hormone receptor (TSHR) signaling pathway (AID 1259385); also: nearly all actives have a fitted effect of over 20% in size; also: potency is read from the fitted curve at half-maximal effect
Chain of Thyrotropin receptor (Homo sapiens) (P16473 whole entry, looked up): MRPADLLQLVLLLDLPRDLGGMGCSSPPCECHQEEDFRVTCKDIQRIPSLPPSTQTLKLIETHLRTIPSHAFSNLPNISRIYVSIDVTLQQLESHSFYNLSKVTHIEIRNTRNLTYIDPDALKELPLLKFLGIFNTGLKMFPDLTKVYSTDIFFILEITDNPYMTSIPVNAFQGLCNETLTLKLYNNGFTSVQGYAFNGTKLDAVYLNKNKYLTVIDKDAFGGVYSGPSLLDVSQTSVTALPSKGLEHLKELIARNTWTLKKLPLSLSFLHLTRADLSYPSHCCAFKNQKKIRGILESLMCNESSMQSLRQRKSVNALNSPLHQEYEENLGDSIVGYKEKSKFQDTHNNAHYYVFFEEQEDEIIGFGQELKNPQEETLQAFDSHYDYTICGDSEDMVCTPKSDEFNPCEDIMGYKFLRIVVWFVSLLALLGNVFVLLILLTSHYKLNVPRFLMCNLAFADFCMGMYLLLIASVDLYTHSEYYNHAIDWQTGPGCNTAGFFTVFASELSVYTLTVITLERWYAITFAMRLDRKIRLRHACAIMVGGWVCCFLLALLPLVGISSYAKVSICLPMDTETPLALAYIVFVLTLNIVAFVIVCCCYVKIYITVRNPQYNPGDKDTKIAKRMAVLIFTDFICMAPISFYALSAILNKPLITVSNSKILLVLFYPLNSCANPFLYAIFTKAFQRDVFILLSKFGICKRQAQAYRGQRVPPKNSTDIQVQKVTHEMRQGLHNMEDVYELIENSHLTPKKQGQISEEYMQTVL
Outline: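 TSHR-HEK293 cells (800/well) plated 18 h, then compounds with Ro20-1724 and TSH at 1.5 ng/mL final, 30 min at room temperature. cAMP quantified by HTRF (cAMP-d2/anti-cAMP-cryptate, 1 h); 15 concentrations in triplicate.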

[7] = qHTS assay to identify small molecule agonists of the estrogen receptor beta (ER-beta) signaling pathway - cell viability counter screen (AID 1259380; active = well fitted curve in the direction sought with a large enough effect in the repeat runs; an effect the other way counts as inactive or inconclusive; also: nearly all actives have a fitted effect of over 30% in size; also: potency is read from the fitted curve at half-maximal effect)
Outline: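 Same-well viability counter screen. Cells: ER-beta-UAS-bla HEK293T, plated 6 hr before compound, in 2% charcoal-stripped FBS. Compound exposure 16 hr, 37C; viability by CellTiter-Glo luminescence after 30 min at room temperature.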

[8] = target: Androgen receptor (Homo sapiens) (UniProt P10275); test: qHTS assay to identify small molecule agonists of the androgen receptor (AR) signaling pathway in the presence of an antagonist (AID 1259381); also: nearly all actives have a fitted effect of over 15% in size; also: potency is read from the fitted curve at half-maximal effect
Chain of Androgen receptor (Homo sapiens) (P10275 whole entry, looked up): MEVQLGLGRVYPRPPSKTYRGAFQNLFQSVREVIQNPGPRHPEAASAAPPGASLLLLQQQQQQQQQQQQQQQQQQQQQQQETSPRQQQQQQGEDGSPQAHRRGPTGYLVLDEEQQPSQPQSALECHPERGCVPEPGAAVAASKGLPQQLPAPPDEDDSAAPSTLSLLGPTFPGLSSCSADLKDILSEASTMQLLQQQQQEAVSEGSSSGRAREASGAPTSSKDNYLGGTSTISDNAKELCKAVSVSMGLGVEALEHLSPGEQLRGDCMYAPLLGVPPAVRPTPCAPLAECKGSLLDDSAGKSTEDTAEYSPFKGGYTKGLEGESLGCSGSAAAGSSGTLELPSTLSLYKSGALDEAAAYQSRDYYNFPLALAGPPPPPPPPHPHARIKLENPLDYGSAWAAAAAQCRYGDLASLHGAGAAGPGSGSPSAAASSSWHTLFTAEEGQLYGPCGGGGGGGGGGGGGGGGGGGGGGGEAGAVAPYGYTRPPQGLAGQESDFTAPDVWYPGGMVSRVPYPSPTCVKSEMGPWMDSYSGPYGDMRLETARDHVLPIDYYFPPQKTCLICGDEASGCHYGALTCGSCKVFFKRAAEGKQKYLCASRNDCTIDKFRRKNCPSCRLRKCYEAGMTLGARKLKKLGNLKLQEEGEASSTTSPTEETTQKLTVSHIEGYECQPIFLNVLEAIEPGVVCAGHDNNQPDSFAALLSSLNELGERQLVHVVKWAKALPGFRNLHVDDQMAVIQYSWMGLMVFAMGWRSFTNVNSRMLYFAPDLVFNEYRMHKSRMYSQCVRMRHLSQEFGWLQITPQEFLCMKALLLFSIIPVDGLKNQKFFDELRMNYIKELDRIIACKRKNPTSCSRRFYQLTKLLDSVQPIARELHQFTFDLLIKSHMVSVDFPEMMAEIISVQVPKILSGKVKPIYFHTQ
Outline: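 Cells are MDA-kb2 (human breast carcinoma, MMTV-luc, AR/GR responsive). Nilutamide is present at 3.0uM final throughout; compounds are added at 15 concentrations and incubated 16hr at 37C before ONE-Glo luminescence detection.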

[9] = target: Estrogen receptor beta (Homo sapiens) (UniProt Q92731); test: qHTS assay to identify small molecule agonists of the estrogen receptor beta (ER-beta) signaling pathway (AID 1259377; active = well fitted activation curve with a large enough effect in the signal ratio in the repeat runs, not every such curve was filed as active; the % refers to the signal ratio)
Chain of Estrogen receptor beta (Homo sapiens) (Q92731 whole entry, looked up): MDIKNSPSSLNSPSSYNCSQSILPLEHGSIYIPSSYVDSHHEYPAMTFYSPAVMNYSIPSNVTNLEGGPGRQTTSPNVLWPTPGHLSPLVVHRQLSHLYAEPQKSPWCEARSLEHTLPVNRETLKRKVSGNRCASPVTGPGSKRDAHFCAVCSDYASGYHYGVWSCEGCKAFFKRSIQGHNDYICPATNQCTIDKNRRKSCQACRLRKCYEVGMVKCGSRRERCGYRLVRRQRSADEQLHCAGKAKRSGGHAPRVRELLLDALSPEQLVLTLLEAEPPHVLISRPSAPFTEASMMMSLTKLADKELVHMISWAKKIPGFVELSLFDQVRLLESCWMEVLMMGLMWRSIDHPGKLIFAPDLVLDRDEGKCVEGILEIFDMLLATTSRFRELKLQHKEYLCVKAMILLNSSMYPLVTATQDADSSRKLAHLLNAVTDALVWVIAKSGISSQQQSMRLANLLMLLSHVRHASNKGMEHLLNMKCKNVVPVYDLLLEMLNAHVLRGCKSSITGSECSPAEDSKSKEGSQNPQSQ
Outline: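 Read-out: beta-lactamase FRET fluorescence. Cell line: ER-beta-UAS-bla HEK293T in 2% charcoal-stripped FBS. Exposure: 16 hr at 37C. Substrate step: 2 h at room temperature.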

[10] = target: Estrogen receptor beta (Homo sapiens) (UniProt Q92731); test: qHTS assay to identify small molecule antagonists of the estrogen receptor beta (ER-beta) signaling pathway (AID 1259378; active = well fitted inhibition curve with a large enough effect in the signal ratio in the repeat runs, not every such curve was filed as active; the % refers to the signal ratio)
Outline: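 ER-beta-UAS-bla HEK293T cells in 2% charcoal-stripped FBS medium treated with compound plus 1nM final 17-beta-estradiol for 16 hr at 37C. Beta-lactamase reporter read by FRET substrate fluorescence after 2 hours at room temperature.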

Measured: Potency
% is scaled to controls: 0 for no effect and ±100 for the full control effect.

C=CCC1=C(C)C(OC(=O)C2C(C=C(C)C)C2(C)C)CC1=O (configuration not stated)
active: [1] 16.3 µM | [2] 61.1 µM | [6] 61.1 µM
inactive: [3] | [4] | [5]

CCOC(=O)OC1=C(c2cc(C)ccc2C)C(=O)NC12CCC(OC)CC2 (configuration not stated)
active: [1] 17.2 µM
inactive: [2] | [3] | [4] | [5] | [6]

BrC(Br)Br
inactive: [1] | [2] | [7] | [5] | [6]

CCCCCCCCCBr
inactive: [1] | [2] | [7] | [4] | [5] | [6]

CC(=O)c1ccc(-c2ccccc2)cc1
not listed: [7] | [9] | [10]
inactive: all other assays above

CCCN(CCC)c1c([N+](=O)[O-])cc(S(N)(=O)=O)cc1[N+](=O)[O-]
inactive: [5]
active: [1] 4.86 µM | [2] 51.8 µM | [7] 23.1 µM | [4] 65.2 µM

CC(=O)c1cc(C(C)(C)C)cc2c1CCC2(C)C
inactive: [1] | [2] | [7] | [4]

C=CCOC(N)=O
inactive: [1] | [2] | [7] | [5] | [6]

CC[C@H](C)[C@H]1O[C@]2(C=C[C@@H]1C)C[C@@H]1C[C@@H](C/C=C(\C)[C@@H](O[C@H]3C[C@H](OC)[C@@H](O[C@H]4C[C@H](OC)[C@@H](O)[C@H](C)O4)[C@H](C)O3)[C@@H](C)/C=C/C=C3\CO[C@@H]4[C@H](O)C(C)=C[C@@H](C(=O)O1)[C@]34O)O2
inactive: [4] | [5] | [6]
active: [1] 16.1 µM | [2] 36.1 µM | [3] 25.6 µM

CN(C)[C@@H]1C(=O)C(C(N)=O)=C(O)[C@@]2(O)C(=O)C3=C(O)c4c(O)ccc(Cl)c4[C@@](C)(O)[C@H]3C[C@@H]12
active: [1] 55.6 µM
inactive: [2] | [3] | [5]

c1cc[c]([Sb]([c]2ccccc2)[c]2ccccc2)cc1
inactive: [2] | [8] | [5]
active: [1] 12.2 µM

COP(=O)(CCC(=O)NCO)OC
not listed: [7] | [9] | [10]
inactive: all other assays above

CN(C)C(=S)S
inactive: [2]
active: [1] 4.95 µM and 962 nM and 3.44 µM | [3] 12.4 µM

O=C(O)COc1nc(Cl)c(Cl)cc1Cl
inactive: [1] | [2] | [3] | [4] | [5]

CC(c1ccc(O)cc1)c1ccc(O)cc1
40.6 µM (active) and inactive: [7]
inactive: [2] | [5]
22.8 µM (active) and inactive: [1]

O=C(O)C1C2CCC(O2)C1C(=O)O (configuration not stated)
inactive: [2] | [3] | [5] | [6]
active: [1] 15.8 µM

CCCCCCCCCCCCCCCC[N+](C)(C)C
inactive: [5]
active: [1] 3.72 µM and 969 nM and 298 nM | [2] 29.5 µM and 48.6 µM and 26.6 µM | [7] 9.34 µM and 24.3 µM and 11.9 µM | [3] 23.5 µM and 54.5 µM and 23.7 µM

CCCCCCCCCCCCCCCC[n+]1ccccc1
active: [1] 508 nM and 30.6 nM and 21.4 nM | [2] 25.5 µM [middle of 4 runs] | [3] 29.8 µM [middle of 4 runs]
inactive: [4]

CN(C)c1ccc(N=Nc2ccccc2)cc1
active: [2] 48.6 µM
inactive: [1] | [3] | [5]

C=CC(=O)OCC(COC(=O)C=C)(COC(=O)C=C)COC(=O)C=C
active: [1] 6.86 µM | [2] 12.2 µM | [3] 9.69 µM
inactive: [8] | [4] | [5]

CN(C)S(=O)(=O)N(SC(F)(Cl)Cl)c1ccccc1
active: [1] 2.17 µM | [2] 30.6 µM | [7] 38.6 µM | [3] 54.5 µM
inactive: [5]

N#C/C=C/C#N
inactive: [1] | [2] | [7] | [5]

O=[N+]([O-])c1ccc2ccc3cccc4ccc1c2c34
inactive: [1] | [8] | [4]
active: [2] 48.5 µM

CCC[CH2][Sn]([CH2]CCC)([CH2]CCC)[O]C(=O)c1ccccc1
inactive: [4]
active: [1] 0.172 µM | [2] 1.72 µM | [7] 1.54 µM | [3] 1.93 µM | [6] 17.2 µM

CCN(CC)c1c([N+](=O)[O-])cc(C(F)(F)F)c(N)c1[N+](=O)[O-]
inactive: [2] | [8] | [3] | [4] | [5]
active: [1] 9.69 µM

O=C(CCl)C(Cl)Cl
active: [1] 2.76 µM | [2] 27.6 µM | [7] 9.78 µM
inactive: [4] | [5] | [6]

CCCCCCCCCCCCBr
active: [7] 43.3 µM
inactive: [1] | [2] | [4] | [5] | [6]

Clc1ccc(-c2ccc(Cl)c(Cl)c2Cl)c(Cl)c1Cl
inactive: [1] | [2] | [3] | [4] | [5]

COc1ccc([N+](=O)[O-])cc1O
inactive: [1] | [2] | [8] | [4] | [5] | [6]

CC(C)CC(C)(c1ccc(O)cc1)c1ccc(O)cc1
inactive: [2] | [5] | [6]
active: [1] 27.4 µM | [7] 68.7 µM and 61.1 µM | [3] 54.6 µM and 68.6 µM

Clc1ccc(CO/N=C(\Cn2ccnc2)c2ccc(Cl)cc2Cl)c(Cl)c1
inactive: [5]
active: [1] 4.73 µM | [7] 29.8 µM | [6] 26.6 µM

CCCCN(CCCC)C(=S)[S-].CCCCN(CCCC)C(=S)[S-].[Zn+2]
active: [1] 4.85 µM | [7] 13.7 µM | [3] 30.6 µM
inactive: [4]

CC(C)OC(=S)S
not listed: [1] | [8] | [10]
inactive: all other assays above

Cc1cc(C(F)(C(F)(F)F)C(F)(F)F)ccc1NC(=O)c1cccc(I)c1C(=O)NC(C)(C)CS(C)(=O)=O
active: [7] 19.4 µM
not listed: [1] | [3] | [8]
inactive: all other assays above

[Hg+2].[I-].[I-]
inactive: [4]
active: [1] 0.545 µM | [7] 5.45 µM | [3] 6.86 µM | [6] 43.3 µM

NC(=O)CCl
not listed: [1] | [3] | [10]
inactive: all other assays above

CC(Cc1ccc(C(C)(C)C)cc1)CN1C[C@@H](C)O[C@@H](C)C1 (some centres not stated)
inactive: [9] | [10] | [2] | [7] | [5]

COP(=S)(OC)Oc1cc(Cl)c(Br)cc1Cl
inactive: [9] | [2] | [7] | [8] | [4] | [5]

Nc1c(Oc2ccccc2)cc(O)c2c1C(=O)c1ccccc1C2=O
inactive: [1] | [7] | [8] | [3]
active: [4] 1.88 µM

COC(=O)N(C(=O)N1COC2(C(=O)OC)Cc3cc(Cl)ccc3C2=N1)c1ccc(OC(F)(F)F)cc1 (configuration not stated)
not listed: [1] | [7]
inactive: all other assays above

CSCCCN=C=S
inactive: [1] | [7] | [3] | [5] | [6]

CC1(C)CC/C(=C/c2ccc(Cl)cc2)C1(O)Cn1cncn1 (configuration not stated)
active: [7] 6.08 µM | [8] 17.1 µM
inactive: [9] | [2] | [3] | [4] | [5]

CCOP(=S)(OCC)SCCS(=O)(=O)CC
not listed: [1] | [8] | [10]
inactive: all other assays above

Oc1c(Br)c(Br)c(Br)c(Br)c1Br
inactive: [8] | [3] | [4]
active: [1] 19.4 µM

CC[C@H]1C[C@@H]2C[C@H]3c4[nH]c5ccc(OC)cc5c4CCN(C2)[C@@H]13
inactive: [7] | [8] | [3] | [4]
active: [1] 12 µM

COc1ccc(/C(=C/C(=O)N2CCOCC2)c2ccc(Cl)cc2)cc1OC
active: [7] 68.6 µM
not listed: [1] | [3] | [4]
inactive: all other assays above

COC(=O)N(C(=O)N1CO[C@@]2(C(=O)OC)Cc3cc(Cl)ccc3C2=N1)c1ccc(OC(F)(F)F)cc1
inactive: [9] | [2] | [7] | [8] | [4] | [6]

N#CC(Cl)Cl
active: [8] 47.3 µM
not listed: [1] | [4] | [10]
inactive: all other assays above

CCOP(=S)(OCC)SCS(=O)(=O)C(C)(C)C
not listed: [1] | [10]
inactive: all other assays above

Nc1ccc([N+](=O)[O-])cc1Cl
not listed: [2] | [9] | [10]
inactive: all other assays above

CC(C)(COCC1CO1)COCC1CO1 (configuration not stated)
inactive: [9] | [10] | [2] | [3] | [4] | [5]
